# According to the supplement of paper PMC8728848:
# Shown is part of a subset that was picked to be rich in the strongest signals.
# B1: TIM1 (protein)
# chain: ADGIQSVKVGGEAGPSVTLPCHYSGAVTSMCWNRGSCSLFTCQNGIVWTNGTHVTYRKDTRYKLLGDLSRRDVSLTIENTAVSDSGVYCCRVEHRGWFNDMKITVSLEIVPPHHHHHH
# How the values were obtained:
# Assay in all cases: glycan array binding signal (z-score within array); higher = stronger binding
# Conditions in all cases: glycan notation: IUPAC condensed, linker removed
# [1] = target: Fuc(a1-2)Gal(b1-3)GlcNAc(b1-2)Man(a1-3)[Fuc(a1-2)Gal(b1-3)GlcNAc(b1-2)Man(a1-6)]Man(b1-4)GlcNAc(b1-4)[Fuc(a1-6)]GlcNAc
# Summary of the method: (§1)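 Columns mapping to the same glycan were averaged after glycan names were converted to IUPAC-condensed notation. The data come from 3228 arrays in the Consortium for Functional Glycomics database, limited to those with an available protein sequence. Binding is reported as a within-array Z-score averaged across arrays of one protein sequence and across linkers.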
# [2] = target: Fuc(a1-2)Gal(b1-3)GlcNAc(b1-3)GalNAc
# Summary of the method: as §1
# [3] = target: Fuc(a1-2)Gal(b1-4)[Fuc(a1-3)]GlcNAc(b1-2)Man(a1-3)[Fuc(a1-2)Gal(b1-4)[Fuc(a1-3)]GlcNAc(b1-2)Man(a1-6)]Man(b1-4)GlcNAc(b1-4)[Fuc(a1-6)]GlcNAc
# Summary of the method: as §1
# [4] = target: Fuc(a1-2)Gal3S(b1-4)GlcNAc
# Summary of the method: as §1
# [5] = target: Fuc(a1-2)[Gal(a1-3)]Gal(b1-4)GlcNAc(b1-3)[Fuc(a1-2)[Gal(a1-3)]Gal(b1-4)GlcNAc(b1-6)]GalNAc
# Summary of the method: as §1
# [6] = target: Fuc(a1-2)[GalNAc(a1-3)]Gal(b1-3)GlcNAc
# Summary of the method: as §1
# [7] = target: Fuc(a1-2)[GalNAc(a1-3)]Gal(b1-4)GlcNAc(b1-2)Man(a1-3)[Fuc(a1-2)[GalNAc(a1-3)]Gal(b1-4)GlcNAc(b1-2)Man(a1-6)]Man(b1-4)GlcNAc(b1-4)[Fuc(a1-6)]GlcNAc
# Summary of the method: as §1
# Fuc(a1-4)GlcNAc = target: Fuc(a1-4)GlcNAc
# Summary of the method: as §1
# [8] = target: Gal(a1-3)Gal(b1-3)GlcNAc(b1-3)GalNAc
# Summary of the method: as §1
# [9] = target: Gal(a1-3)Gal(b1-3)[Fuc(a1-4)]GlcNAc(b1-2)Man(a1-3)[Gal(a1-3)Gal(b1-3)[Fuc(a1-4)]GlcNAc(b1-2)Man(a1-6)]Man(b1-4)GlcNAc(b1-4)GlcNAc
# Summary of the method: as §1
# [10] = target: Gal(a1-3)Gal(b1-4)GlcNAc(b1-2)Man(a1-3)[Gal(a1-3)Gal(b1-4)GlcNAc(b1-2)Man(a1-6)]Man(b1-4)GlcNAc(b1-4)GlcNAc
# Summary of the method: as §1
# [11] = target: Gal(a1-4)Gal(b1-4)GlcNAc(b1-2)Man(a1-3)[Gal(a1-4)Gal(b1-4)GlcNAc(b1-2)Man(a1-6)]Man(b1-4)GlcNAc(b1-4)GlcNAc
# Summary of the method: as §1
# Gal(b1-3)GlcNAc6S = target: Gal(b1-3)GlcNAc6S
# Summary of the method: as §1
# [12] = target: Gal(b1-3)[Fuc(a1-4)]GlcNAc
# Summary of the method: as §1
# [13] = target: Gal(b1-4)GalNAc(a1-3)[Fuc(a1-2)]Gal(b1-4)GlcNAc
# Summary of the method: as §1
# Gal(b1-4)GlcNAc(b1-2)Man = target: Gal(b1-4)GlcNAc(b1-2)Man
# Summary of the method: as §1
# [14] = target: Gal(b1-4)GlcNAc(b1-3)Gal(b1-4)GlcNAc(b1-2)Man(a1-3)[Gal(b1-4)GlcNAc(b1-3)Gal(b1-4)GlcNAc(b1-2)Man(a1-6)]Man(b1-4)GlcNAc(b1-4)GlcNAc
# Summary of the method: as §1
# [15] = target: Gal(b1-4)GlcNAc(b1-3)Gal(b1-4)GlcNAc(b1-3)Gal(b1-4)GlcNAc(b1-2)Man(a1-3)[Gal(b1-4)GlcNAc(b1-3)Gal(b1-4)GlcNAc(b1-3)Gal(b1-4)GlcNAc(b1-2)Man(a1-6)]Man(b1-4)GlcNAc(b1-4)GlcNAc
# Summary of the method: as §1
# [16] = target: Gal(b1-4)GlcNAc(b1-3)Gal(b1-4)GlcNAc(b1-3)Gal(b1-4)GlcNAc(b1-3)Gal(b1-4)GlcNAc(b1-2)Man(a1-3)[Gal(b1-4)GlcNAc(b1-3)Gal(b1-4)GlcNAc(b1-3)Gal(b1-4)GlcNAc(b1-3)Gal(b1-4)GlcNAc(b1-2)Man(a1-6)]Man(b1-4)GlcNAc(b1-4)GlcNAc
# Summary of the method: as §1
# [17] = target: Gal(b1-4)GlcNAc(b1-3)Gal(b1-4)GlcNAc(b1-3)Gal(b1-4)GlcNAc(b1-3)Gal(b1-4)GlcNAc(b1-2)Man(a1-3)[Gal(b1-4)GlcNAc(b1-3)Gal(b1-4)GlcNAc(b1-3)Gal(b1-4)GlcNAc(b1-3)Gal(b1-4)GlcNAc(b1-2)Man(a1-6)]Man(b1-4)GlcNAc(b1-4)[Fuc(a1-6)]GlcNAc
# Summary of the method: as §1
# [18] = target: Gal(b1-4)GlcNAc(b1-3)Gal(b1-4)GlcNAc(b1-3)Gal(b1-4)GlcNAc(b1-3)Gal(b1-4)GlcNAc(b1-3)Gal(b1-4)GlcNAc(b1-2)Man(a1-3)[Gal(b1-4)GlcNAc(b1-3)Gal(b1-4)GlcNAc(b1-3)Gal(b1-4)GlcNAc(b1-3)Gal(b1-4)GlcNAc(b1-3)Gal(b1-4)GlcNAc(b1-2)Man(a1-6)]Man(b1-4)GlcNAc(b1-4)[Fuc(a1-6)]GlcNAc
# Summary of the method: as §1
# [19] = target: Gal(b1-4)GlcNAc(b1-3)Gal(b1-4)GlcNAc(b1-3)[Gal(b1-4)GlcNAc(b1-3)Gal(b1-4)GlcNAc(b1-6)]GalNAc
# Summary of the method: as §1
# Gal6S(b1-3)GlcNAc6S = target: Gal6S(b1-3)GlcNAc6S
# Summary of the method: as §1
# Gal6S(b1-4)GlcNAc = target: Gal6S(b1-4)GlcNAc
# Summary of the method: as §1
# [20] = target: GalNAc(a1-3)GalNAc(b1-3)Gal(a1-4)Gal(b1-4)Glc
# Summary of the method: as §1
# [21] = target: GalNAc(b1-3)Gal(a1-4)Gal(b1-4)GlcNAc
# Summary of the method: as §1
binder,measurement,setting,value
B1,glycan array binding signal (z-score),[1],-0.132
same,glycan array binding signal (z-score),[2],-0.153
same,glycan array binding signal (z-score),[3],0.121
same,glycan array binding signal (z-score),[4],-0.264
same,glycan array binding signal (z-score),[5],1.94
same,glycan array binding signal (z-score),[6],-0.189
same,glycan array binding signal (z-score),[7],-0.187
same,glycan array binding signal (z-score),Fuc(a1-4)GlcNAc,8.15
same,glycan array binding signal (z-score),[8],-0.169
same,glycan array binding signal (z-score),[9],0.01
same,glycan array binding signal (z-score),[10],0.343
same,glycan array binding signal (z-score),[11],-0.176
same,glycan array binding signal (z-score),Gal(b1-3)GlcNAc6S,-0.212
same,glycan array binding signal (z-score),[12],-0.25
same,glycan array binding signal (z-score),[13],-0.212
same,glycan array binding signal (z-score),Gal(b1-4)GlcNAc(b1-2)Man,0.009
same,glycan array binding signal (z-score),[14],7.65
same,glycan array binding signal (z-score),[15],3.39
same,glycan array binding signal (z-score),[16],0.208
same,glycan array binding signal (z-score),[17],0.223
same,glycan array binding signal (z-score),[18],-0.05
same,glycan array binding signal (z-score),[19],2.45
same,glycan array binding signal (z-score),Gal6S(b1-3)GlcNAc6S,-0.043
same,glycan array binding signal (z-score),Gal6S(b1-4)GlcNAc,-0.175
same,glycan array binding signal (z-score),[20],-0.178
same,glycan array binding signal (z-score),[21],0.287
